# Shown are actives, neighbours in structure and some others; about 5% of the full set was active somewhere.
# SENP7 block: blocks the human protease SENP7 | 330,000 compounds, 1.5% hits | recombinant SENP7, Z-RLRGG-aminoluciferin luminescence, 40 min | inhibition, % at 5 µM | Q9BQF6 | AID 434973;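 active means inhibition above about 50% at the single test dose, limit read from the data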
# Target sequence (Q9BQF6 706-1050 limits assumed): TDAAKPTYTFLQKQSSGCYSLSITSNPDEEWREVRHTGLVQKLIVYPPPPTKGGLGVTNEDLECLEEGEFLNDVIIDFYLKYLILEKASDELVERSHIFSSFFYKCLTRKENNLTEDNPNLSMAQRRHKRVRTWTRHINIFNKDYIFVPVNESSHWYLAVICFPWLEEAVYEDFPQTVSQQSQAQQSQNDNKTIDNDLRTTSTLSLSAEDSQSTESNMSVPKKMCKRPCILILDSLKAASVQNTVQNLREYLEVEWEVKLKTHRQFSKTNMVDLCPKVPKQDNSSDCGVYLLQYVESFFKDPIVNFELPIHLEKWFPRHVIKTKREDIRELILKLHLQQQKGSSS
# AHR act: activates the human aryl hydrocarbon receptor | P35869 | AHR-responsive luciferase reporter cells, luminescence | activation, % at 5 µM | 320,000 compounds, 2.5% hits | AID 2796; in the data active means activation above about 47%
# EBI2 block: EBI2 (human) antagonism. P32249. EBI2 beta-arrestin recruitment, luminescence, 7a,25-OHC stimulated. inhibition, % at 5 µM. 360,000 compounds, 0.81% hits; in the data active means inhibition above about 38%;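 further: enzyme fragment complementation signal reports receptor beta-arrestin coupling in cells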
# SENP8 block-1: inhibitors of human SENP8 protease. Q96LD8. purified SENP8, Z-RLRGG-aminoluciferin cleavage, luminescence. inhibition, % at 10 µM. 330,000 compounds, 1.2% hits. AID 2540; in the data active means inhibition above about 50%
# SENP6 inh: inhibitors of human SENP6 protease; Q9GZR1; 330,000 compounds, 1.8% hits; inhibition, % at 10 µM; Recombinant SENP6 catalytic domain, aminoluciferin luminescence; AID 2599;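 active means inhibition above about 50% at the single tested dose, limit read from the data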
# SENP8 block-2: blocks human SENP8 cleavage of Nedd8 substrate; Q96LD8; recombinant SENP8, Nedd8 substrate fluorescence; inhibition, % at 20 µM; 360,000 compounds, 0.64% hits; AID 602440; in the data active means inhibition mostly above about 40%, no sharp cut-off; inactive means mostly below about 27%
# SENP8 confirm: confirmation of human SENP8 protease inhibitors; shares compounds with SENP7 block; Recombinant SENP8, Z-RLRGG-aminoluciferin luminescence, 60 min; inhibition, % at 12.5 µM; 6,200 compounds, 40% hits;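 active means mean inhibition across replicates above about 50%, limit read from the data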
# SENP6 conf: human SENP6 inhibition, confirmed; shares compounds with SENP7 block; recombinant SENP6, Z-RLRGG-aminoluciferin luminescence; inhibition, % at 12.5 µM; 6,200 compounds, 58% hits
# SENP7 conf: confirmation of human SENP7 protease inhibitors; shares compounds with SENP7 block; recombinant SENP7, Z-RLRGG-aminoluciferin luminescence, 40 min; inhibition, % at 12.5 µM; 6,200 compounds, 69% hits; AID 488917
# Casp3 SENP sel: selectivity test for SENP inhibitors: human caspase-3 inhibition. shares compounds with SENP7 block. purified caspase-3, Z-DEVD-aminoluciferin luminescence, 60 min. inhibition, % at 12.5 µM. 6,200 compounds, 60% hits;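 active means mean inhibition above about 50%, limit read from the data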
# Target sequence (P42574 28-227 limits assumed): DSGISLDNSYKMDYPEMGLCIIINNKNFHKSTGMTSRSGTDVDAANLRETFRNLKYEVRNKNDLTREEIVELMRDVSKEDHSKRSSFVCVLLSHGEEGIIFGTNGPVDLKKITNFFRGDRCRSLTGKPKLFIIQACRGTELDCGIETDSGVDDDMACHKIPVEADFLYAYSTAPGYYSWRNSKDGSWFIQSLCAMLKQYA
# Luc interf: luminescence interference (SENP counter-screen); inhibition, % at 12.5 µM; AID 488919; shares compounds with SENP7 block; Pre-incubated SENP8/Z-RLRGG-aminoluciferin, luciferase luminescence interference; 6,200 compounds, 39% hits;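 active means mean inhibition above about 50% when retested at one dose, limit read from the data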
# Hits are given with their value; 0 = inactive; - = no result shown.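 How the source made its calls, unless noted: active means mean inhibition above about 50% in the one-dose retest (limit read from the data); inactive means the rest.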
SMILES,SENP7 block,AHR act,EBI2 block,SENP8 block-1,SENP6 inh,SENP8 block-2,SENP8 confirm,SENP6 conf,SENP7 conf,Casp3 SENP sel,Luc interf
Cc1cc(C(=O)COC(=O)c2n[nH]c3ccccc23)c(C)n1CC1CCCO1 (configuration not stated),0,0,0,87,86,0,0,92,99,90,77
COc1ccccc1N1CCN(C2CCN(C(=O)c3cccc(F)c3)CC2)CC1,0,0,0,0,0,0,-,-,-,-,-
Fc1cc(F)c2nc(N3CCCCC3)sc2c1,75,0,0,61,0,0,0,75,95,72,0
Oc1c(/C=N/Nc2cccc3cccnc23)ccc2ccccc12,0,48.4,0,0,52.4,0,0,0,0,0,0
CS(=O)(=O)c1ccc2nc(NC(=O)c3cccs3)sc2c1,89,0,0,84,91,0,0,79,95,88,60
O=C(O)c1cccc(N/N=C/c2cc(Br)cc(Br)c2O)c1,0,0,0,73.8,76.8,0,0,90.0,95.2,0,77.0
CCCCC(=O)N(C)c1c(CC)nc2c(OCCOc3ccc(F)cc3)cccn12,-,-,0,-,-,0,-,-,-,-,-
C=CCc1ccc(OCc2ccc(C(=O)O)o2)c(OC)c1,63,0,0,64,79,0,76,76,94,0,80
COc1ccc(N2C(=O)CC(Cc3ccccc3)C2=O)cc1 (configuration not stated),0,0,0,0,0,0,-,-,-,-,-
COc1cc(NC(=O)c2csc3c2CCCC3)ncn1,0,0,0,0,61.1,0,0,0,0,0,0
c1cn2cc(-c3ccc4c(c3)OCO4)nc2s1,63.8,0,0,50.2,72.6,0,59.3,56.4,85.3,79.0,71.9
O=c1c2cc(F)ccc2sn1-c1ccccc1,0,0,0,75.4,83.7,0,83.3,84.4,96.4,87.9,77.4
COc1ccc(/C=N/N2C(C)CCCC2C)cc1O (configuration not stated),0,0,0,0,0,0,-,-,-,-,-
O=C(Nc1ccccn1)c1sc2cccc(F)c2c1Cl,90,0,0,0,0,0,0,0,0,0,0
O=C(Nc1cccc(-c2nc3cccnc3s2)c1)c1ccco1,0,0,0,0,0,0,-,-,-,-,-
C[C@H](CO)N1C[C@H](C)[C@@H](CN(C)S(=O)(=O)c2cccs2)Oc2c(NS(=O)(=O)c3ccc(F)cc3)cccc2C1=O,0,0,0,0,0,0,-,-,-,-,-
Cc1c(Cl)cccc1N=C(N)N=C(N)N,0,0,0,0,0,0,-,-,-,-,-
Cc1cc(O)c(C(=O)/C=C/c2ccccc2)c(=O)o1,0,-,0,0,0,0,-,-,-,-,-
CC(=O)N1CCc2cc(C(=O)CN3CCN(c4ccccn4)CC3)ccc21,0,0,0,0,0,0,-,-,-,-,-
Cc1ccc(NC(=O)c2cnn(-c3ccccc3)c2C)cc1,67,0,0,0,66,0,67,64,89,70,0
Cc1ccc(-n2nc(C)c3c(C)c(CCC(=O)NCC4CCCO4)c(=O)n(C)c32)cc1 (configuration not stated),0,0,0,0,0,0,-,-,-,-,-
CC(C)(O)/C=C/C[C@](C)(O)C1CC[C@]2(C)C1[C@H](O[C@H]1O[C@@H](CO)[C@H](O)[C@@H](O)[C@@H]1O)CC1[C@@]3(C)CC[C@H](O)C(C)(C)C3[C@@H](O)C[C@]12C (some centres not stated),0,0,0,0,0,0,-,-,-,-,-
c1csc(-c2nc(N3CCOCC3)c3ccccc3n2)c1,0,0,0,0,0,0,-,-,-,-,-
Cc1ccc(NC(=S)Nc2ccc3cn[nH]c3c2)cc1C,0,0,0,0,0,0,-,-,-,-,-
Fc1ccc2[nH]c3c(N4CCc5ccccc5C4)ncnc3c2c1,0,0,0,0,0,0,-,-,-,-,-
SMILES,SENP7 block,AHR act,EBI2 block,SENP8 block-1,SENP6 inh,SENP8 block-2,SENP8 confirm,SENP6 conf,SENP7 conf,Casp3 SENP sel,Luc interf
CCCc1ccc(C(=O)O/N=C(\N)c2ccccn2)cc1,99.6,0,0,97.1,99.7,0,96.9,99.6,102.1,97.5,78.0
CN(C)CCCN(C(=O)CCc1ccccc1)c1nc2c(F)cccc2s1,0,0,0,0,0,0,-,-,-,-,-
C=CCN1C(=O)C(=O)N(Cc2nc3ccccc3s2)C1=O,0,0,0,0,0,0,-,-,-,-,-
Cc1ccc(/C=N/Nc2ccc(F)cc2)s1,0,0,0,0,0,0,-,-,-,-,-
COc1ccc(-c2cc(C(=O)Nc3ccccc3)on2)cc1,86.5,0,0,0,60.7,0,0,0,0,0,0
COC(=O)Nc1nnc(-c2ccc(OC)cc2)s1,75,0,0,0,68,0,50,55,85,85,52
CCNC(=O)COC(=O)c1cccc(Br)c1,0,0,0,0,0,0,-,-,-,-,-
O=C(/C=C/c1ccc([N+](=O)[O-])cc1)Nc1cccnc1,58,0,0,0,71,0,0,64,92,77,0
Cc1ccc2nc(C)cc(N/N=C/c3cccc(O)c3)c2c1,0,0,0,0,0,0,-,-,-,-,-
COc1cc(OC)cc(-c2nnc(SCC(=O)N3CCOCC3)o2)c1,0,0,0,0,0,0,-,-,-,-,-
Cn1cc(C(=O)N/N=C/C=C/c2ccccc2)ccc1=O,0,0,0,0,0,0,-,-,-,-,-
Oc1cccc(/C=N/Nc2cccc3cccnc23)c1,91.5,-,0,95.9,0,0,96.8,100.0,103.8,93.9,93.4
O=C(NCCOc1ccccc1)c1ccccc1SCC(=O)N1CCCC1,0,0,0,0,0,0,-,-,-,-,-
COC(=O)C(C)NC(=O)CNS(=O)(=O)c1ccc(F)cc1 (configuration not stated),0,0,0,0,0,0,-,-,-,-,-
CCc1cccc(NC(=O)c2cnn(-c3ccccc3)c2C)c1,85,0,0,83,90,0,0,87,98,81,81
CC(=O)Nc1cccc(-n2nnc(SCC(=O)N(C)c3ccccc3)n2)c1,0,0,0,0,0,0,-,-,-,-,-
COc1ccc(-c2cc(C(=O)N3CCN(C(=O)c4ccccc4F)CC3)[nH]n2)cc1,0,0,0,0,0,0,-,-,-,-,-
O=C(CC(SCc1ccco1)c1ccc(O)cc1)c1cccs1 (configuration not stated),58,0,0,88,89,0,93,91,95,0,87
CN(C)c1ccc(/C=N/Nc2cccc(C(=O)O)c2)cc1,0,0,0,96.2,98.8,0,98.0,101.5,104.3,99.7,99.9
COc1cc(NS(=O)(=O)c2ccc(NC(=O)/C(=C/c3ccccc3Cl)NC(=O)c3ccccc3)cc2)nc(OC)n1,0,0,0,0,64,0,0,0,0,0,0
